In the library only some 2.7% were active in any assay of this set; here they are far more common.
NadD block – blocks S. aureus nicotinate mononucleotide adenylyltransferase; purified NadD enzyme, colorimetric absorbance read-out; inhibition, % at 20 µM; 0.78% of 360,000 active; AID 602399; in the data active means inhibition above about 26%
aDG glyco act – alpha-DG glycosylation activation; Pro5-aDG cells, alpha-DG glycosylation AlphaScreen (IIH6); 0% Pro5, 100% B10-LARGE cell signal; activation, % at 10 µM; AID 624168; 0.22% of 360,000 active;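 active means activation of at least 8% versus controls, or a plate z-score of at least 8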;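 further: Pro5 are CHO cells carrying HIG-tagged alpha-DG that lacks glycosylation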
MPTP block – inhibitors of mitochondrial permeability transition pore. inhibition, % at 10 µM. AID 602449. isolated mouse mitochondria, Ca2+ swelling absorbance, 30 min. 1.4% of 360,000 active;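 active means inhibition of 50% or more, scaled per plate between neutral and stimulator controls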;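 further: 0% = DMSO wells given calcium and 100% = 1 mM EGTA wells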
H9c2 TAG inh – reduces triacylglycerol accumulation in H9c2 cells. 0.66% of 230,000 active. Nile Red lipid (TAG) fluorescence; cells loaded with 200 µM oleic acid. inhibition, % at 12.5 µM;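 active means pattern-corrected inhibition of lipid staining of at least 50% with the nuclear-stain viability signal not falling by more than 50%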;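 further: 0% = DMSO wells and 100% = triacsin C control wells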
NadD conf – NadD (S. aureus) inhibition, single concentration confirmation. shares compounds with NadD block. purified S. aureus NadD, colorimetric enzyme assay. inhibition, % at 20 µM. 13% of 2,000 active. AID 624309; in the data active means inhibition mostly above about 42%, no sharp cut-off; inactive means mostly below about 42%
* marks the source's active call; other numbers are inactive results.

How did CN(c1ccc(C(=O)N/N=C/c2cccc([N+](=O)[O-])c2)cc1)S(=O)(=O)c1ccccc1 do in these assays?
NadD block: 21; aDG glyco act: 0; MPTP block: 0

What do the screens show for `CCOc1ccc2nc(NC(=O)c3cccc(-c4cc5ccccc5oc4=O)c3)sc2c1`?
NadD block: 39*; aDG glyco act: 0; MPTP block: -2; H9c2 TAG inh: 21; NadD conf: 5

What do the screens show for `Cc1cc(C)n2nc(-c3ccsc3-n3c(C)ccc3C)cc2n1`?
NadD block: 39*; aDG glyco act: 3; MPTP block: 1; H9c2 TAG inh: -6; NadD conf: 14

What do the screens show for `CN(C)S(=O)(=O)c1cc(NC(=O)CN2CCc3ccccc32)ccc1Cl`?
NadD block: 39*; aDG glyco act: 0; MPTP block: 0; H9c2 TAG inh: -7; NadD conf: 40

How did COc1ccc(NC(=O)CSc2ccc3c4c(cccc24)C(=O)c2ccccc2-3)cc1 do in these assays?
NadD block: 33*; aDG glyco act: 0; MPTP block: 8; H9c2 TAG inh: -29; NadD conf: 2

What do the screens show for `C#CCOCCOCCOCCNc1nc(N2CCN(C(=O)Cn3cc(CCO)nn3)CC2)nc(N2CCN(C(=O)[C@H](Cc3ccc(O)cc3)n3cc(CCO)nn3)CC2)n1`?
NadD block: 3; aDG glyco act: 0; MPTP block: -2; H9c2 TAG inh: -5

What do the screens show for `CC(C)[C@H](NS(=O)(=O)c1ccccc1)C(=O)OCC(=O)NC(=O)c1cccn1C`?
NadD block: 7; aDG glyco act: 0; MPTP block: -2; H9c2 TAG inh: 11

What do the screens show for `COc1cccc(N2CC(C(=O)Nc3nnc(SCC(=O)Nc4cc(C)on4)s3)CC2=O)c1` (configuration not stated)?
NadD block: 41*; aDG glyco act: 0; MPTP block: 0; H9c2 TAG inh: 11; NadD conf: 3

Results for CC(C)(C)S(=O)N1Cc2cc(C(=O)NCCCN3CCOCC3)nc(-c3cccc(-c4cc5ccccc5o4)c3)c2[C@@H]1CCO (some centres not stated) ?
NadD block: -6; aDG glyco act: 0; MPTP block: -1

How did Cc1cc2[nH]c(=O)c(=O)[nH]c2cc1S(=O)(=O)N1CCN(c2cccc(C(F)(F)F)c2)CC1 do in these assays?
NadD block: 31*; aDG glyco act: 0; MPTP block: 1; NadD conf: 50*

How did Cc1cc2c(=O)n(C)c(SCC(=O)Nc3ccccc3C)nc2s1 do in these assays?
NadD block: -1; aDG glyco act: 0; MPTP block: 0; H9c2 TAG inh: -12

Results for CCn1c2ccccc2c2cc(NC(=O)COC(=O)c3ccc(NC(=O)CC#N)cc3)ccc21 ?
NadD block: 64*; aDG glyco act: 0; MPTP block: -2; H9c2 TAG inh: 10; NadD conf: 40

What do the screens show for `CNc1ccc(Br)cc(C(=O)/C=C/c2ccc3c(c2)OCO3)c1=O`?
NadD block: 40*; aDG glyco act: 0; MPTP block: 0; H9c2 TAG inh: -4; NadD conf: 20

How did O=C(Nc1ccc(N2CCCC2)cc1)c1ccc(Br)cc1 do in these assays?
NadD block: 29*; aDG glyco act: 0; MPTP block: 1; NadD conf: -2

How did CCOC(=O)c1c(NC(=O)c2ccccc2N(C)S(=O)(=O)c2ccccc2)sc2c1CCCC2 do in these assays?
NadD block: 8; aDG glyco act: 0; MPTP block: 3

What do the screens show for `C/C(=N\NC(=O)c1cc2ccccc2cc1O)c1ccccn1`?
NadD block: 8; aDG glyco act: -1; MPTP block: 2

How did O=C(N/N=C\C=C\c1ccco1)c1cc(-c2ccc3ccccc3c2)n[nH]1 do in these assays?
NadD block: 54*; aDG glyco act: 0; MPTP block: 4; H9c2 TAG inh: 28; NadD conf: 69*

How did N#C/C(=C/c1cn(-c2ccccc2)nc1-c1cccc(S(=O)(=O)N2CCCC2)c1)C(=O)NCc1ccco1 do in these assays?
NadD block: 46*; aDG glyco act: 0; MPTP block: 0; NadD conf: 49*

What do the screens show for `Nc1[nH]c(C(=O)c2ccccc2)c(-c2ccccc2C(F)(F)F)c1C(=O)NCCc1c[nH]c2ccccc12`?
NadD block: 28; aDG glyco act: 0; MPTP block: 0

How did O=C1c2ccccc2C(=O)N1c1ccccc1 do in these assays?
NadD block: 1; aDG glyco act: 4; MPTP block: 1

How did CCCCOc1ccc(C2CCC(C(C)=O)C(C)C2)cc1 (configuration not stated) do in these assays?
NadD block: 5; aDG glyco act: 0; MPTP block: 2; H9c2 TAG inh: 8

Results for C[C@@H]1c2ccccc2N2C[C@H](Cc3ccc(C(=O)c4ccccc4)cc3)C[C@@H]12 ?
NadD block: 8; aDG glyco act: 0; MPTP block: -4; H9c2 TAG inh: 11

Results for CCn1c(SCC(=O)Nc2oc(-c3ccccc3)c(-c3ccccc3)c2C#N)nnc1-c1ccco1 ?
NadD block: 29*; aDG glyco act: 0; MPTP block: 0; H9c2 TAG inh: 3; NadD conf: 44

What do the screens show for `O=[N+]([O-])c1ccc(Nc2nc(N/N=C/c3cccc(F)c3)nc(N3CCCC3)n2)cc1`?
NadD block: 38*; aDG glyco act: -1; MPTP block: 5; NadD conf: -3

How did O=C(NCc1ccccc1)C(c1ccc(F)cc1)N(C(=O)c1csnn1)c1ccccc1 (configuration not stated) do in these assays?
NadD block: -6; aDG glyco act: 0; MPTP block: 1

Results for CC(C)O/C(=N/S(=O)(=O)c1ccc(Cl)cc1)c1ccccc1 ?
NadD block: 1; aDG glyco act: 0; MPTP block: -1; H9c2 TAG inh: -3

How did Cc1ccc(-n2nnnc2-c2cnc(N3CCCC3)nc2C(F)(F)F)cc1 do in these assays?
NadD block: -5; aDG glyco act: 1; MPTP block: -1; H9c2 TAG inh: -27

How did Cc1cccc(NC(=O)NCc2ccc3c(c2)cc(C)n3C)c1 do in these assays?
NadD block: 23; aDG glyco act: 0; MPTP block: 2; H9c2 TAG inh: 0

What do the screens show for `N#Cc1ccc(S(=O)(=O)N2CCN(C(=O)c3cn(-c4ccccc4)nc3-c3cccnc3)CC2)cc1`?
NadD block: 4; aDG glyco act: 0; MPTP block: -1; H9c2 TAG inh: -15

How did NNC(=O)c1oc2nc(-c3cccs3)cc(-c3ccco3)c2c1N do in these assays?
NadD block: 36*; aDG glyco act: 0; MPTP block: 2; NadD conf: 2

What do the screens show for `CCOC(=O)c1cc2c(=O)n3cccc(C)c3nc2n(Cc2ccco2)c1=NC(=O)c1ccccc1`?
NadD block: 32*; aDG glyco act: 0; MPTP block: -1; H9c2 TAG inh: 15; NadD conf: 11

Assay outcomes from PubChem.
